MITF TRPM1 HTS: MITF TRPM1 promoter activation in melanoma cells. SK-MEL-5 TRPM1-promoter luciferase, 24 h; % of positive control, neutral wells = 0. activation, % at 12.5 µM. hit rate 0.75% among 300,000. AID 588334;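 active means mean activation of at least 80% with every replicate also reaching 80%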;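 further: 0% = neutral control wells and 100% = parthenolide positive control wells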
miR122 inh: inhibitors of miR-122 in Huh7 cells. Huh7 miR-122 Renilla luciferase sensor, 48 h; neutral wells = 0, positive control = 100. activation (reporter increase), % at 12.5 µM. hit rate 0.3% among 340,000;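 active means mean replicate activation score at least 90 and every replicate individually at or above 90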;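 further: higher luciferase means less miR-122 activity so hits act as miR-122 inhibitors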
esBAF inh: SWI/SNF esBAF complex inhibition; hit rate 2% among 350,000; reporter increase, % at 12.5 µM; mouse ES cells, Bmi1-luciferase knock-in reporter, 24 h; 100% = twice the neutral-well signal; in the data active means activation above about 40%;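 further: 0% = median of the plate's neutral control wells and 100% = double that signal; a rise in the Bmi1 reporter signal indicates esBAF inhibition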
Wnt act: activates Wnt/beta-catenin signaling in a reporter cell assay | activation, % at 9.35 µM | hit rate 1.2% among 300,000 | activator, plate reader; in the data active means activation above about 30%, passing the limit was not always enough;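 further: 0% = neutral control wells and 100% = positive control wells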
Env fusion inh: HIV envelope-mediated fusion inhibition; AID 651610; inhibition, % at 12.3 µM; HeLa-JRFL Env/CEM21 cell fusion, luciferase; hit rate 1.1% among 360,000;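 active means mean replicate inhibition score of at least 50 and every replicate individually at or above 50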;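 further: 0% = plate neutral controls and 100% = maraviroc near 300 nM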
* hit, by the source's call; nt = no result given; [ ] = dose if it differs, or a comment. Only some compounds are listed: those with a hit (about 3.4% of all), similar ones and a draw of the others.

SMILES	MITF TRPM1 HTS	miR122 inh	esBAF inh	Wnt act	Env fusion inh
Oc1ccccc1-c1csc(-c2ccccc2)n1	47	-1	77*	14	-214
C#CCN(C(=O)C1CCC(=O)N(CCc2cccc(F)c2)C1)C1CCCCC1 (configuration not stated)	nt	nt	nt	33*	-31
CC(=O)c1cccc(OCc2cc(C(=O)N3C[C@@H](C)O[C@@H](C)C3)no2)c1	69	-2	65*	21	-34
CCCCOC(=O)c1ccc(Nc2ncnc3nc[nH]c23)cc1	78	-4	48*	13	-25
COc1cccc2c(=O)ccoc12	-12	9	nt	nt	nt
CC(=NNC(=S)SCc1ccccc1)c1ccccn1	-42	nt	nt	10	79*
O=c1c2ccccc2nc2c3ccccc3cnn12	48	-5	74*	10	-82
COc1ccc(C(=O)Nc2nc3c(s2)Cc2cc(OC)ccc2-3)cc1	6	4	12	nt	nt
Cc1cc(Cl)c2oc(C(=O)NCCN3CCCCC3CO)c(C)c2c1 (configuration not stated)	32	nt	14	3	-3
Cc1csc2nc(CSc3ccc(Cl)cc3)cn12	92*	-3	nt	nt	nt
COc1ccccc1-c1ccc(Nc2cccc(C(C)=O)c2)nn1	73	12	51*	5	nt
CN(C)C(=O)C[C@@H]1CC[C@H]2[C@H](COc3ccc(NC(=O)c4cnccn4)cc3C(=O)N2C)O1	nt	-6[16.7 µM]	-8	nt	-11[16.7 µM]
COCCOC(=O)c1c(C)oc2ccc(NS(=O)(=O)c3ccc(C)cc3)cc12	9	103*	10	4	9
C/C=C/c1cnc2c(c1)C(=O)N([C@@H](C)CO)C[C@H](C)[C@H](CN(C)C(=O)Nc1ccc(OC)cc1)O2	nt	2[16.7 µM]	-1	nt	8[16.7 µM]
CCCCOC(=O)c1ccc(NC(C)=O)cc1	nt	-7	20	-1	nt
O=C(NCc1cccs1)Nc1cccc(Cl)c1	42	51	59*	nt	nt
CCCCc1ccc(NC(=O)CC(C)C)cc1	62	5	48*	-10	11
CCSc1nnc2c(n1)OC(C)(C)Nc1ccccc1-2	12	3	48*	19	nt
COCC(=O)N(C)C[C@@H]1Oc2ncc(C#Cc3cccnc3)cc2C(=O)N([C@H](C)CO)C[C@@H]1C	nt	-1[16.7 µM]	3	nt	11[16.7 µM]
COc1ccc(NC(=O)CSc2nccn2Cc2ccccc2)c(OC)c1	5	nt	12	5	-10
CC(=O)N1[C@H](CO)[C@@H]2c3ccccc3N(C(=O)c3ccccc3)C[C@@H]21	nt	-9[16.7 µM]	-1	nt	nt
Cc1ccc(S(=O)(=O)Nc2ccc3c(c2)C(=O)N([C@H](C)CO)C[C@@H](C)[C@@H](CN(C)Cc2ccc(C(=O)O)cc2)OCCCC[C@@H](C)O3)cc1	nt	0[16.7 µM]	-2	nt	-1[16.7 µM]
CC(C)c1ccc(N=C2NN=C(c3cccs3)CS2)cc1	100*	nt	nt	-3	-55
NC(=O)c1ccc(N=Cc2c(O)ccc3ccccc23)cc1	nt	-4	nt	3	-33
COc1ccc(Cl)cc1-c1nc(-c2ccc(Br)o2)no1	nt	9	51*	6	18
SMILES	MITF TRPM1 HTS	miR122 inh	esBAF inh	Wnt act	Env fusion inh
COc1ccc(S(=O)(=O)N(C)C[C@H]2Oc3ccc(NC(=O)Nc4ccc(F)cc4)cc3C(=O)N([C@@H](C)CO)C[C@H]2C)cc1	nt	82[16.7 µM]	-2	nt	nt
CCOC(=O)Nc1ccc2c(c1)C(=NNC(N)=S)c1ccccc1-2	4	23	-35	0	-19
Cc1ccc(CN2CC(N3CCCC3)CS2(=O)=O)cc1 (configuration not stated)	nt	-2	-6	0	60*
O=C(C[C@H]1C=C[C@H](NC(=O)Nc2ccc(F)cc2)[C@@H](CO)O1)NCCN1CCCC1	nt	14[16.7 µM]	0	nt	15[16.7 µM]
O=C(CSCC(=O)N1CCOCC1)Nc1nc(-c2ccc3c(c2)OCO3)cs1	nt	7	54*	17	-22
CC(=O)Nc1ccc(C(=O)COC(=O)C2CC2)c(F)c1	126*	nt	40	38*	-7
N#Cc1ccsc1NC(=O)COC(=O)c1ccc(NC(N)=O)cc1	87*	-4	48*	18	-101
Clc1ccc(-c2nnc(-c3ccccc3)c(-c3ccccc3)n2)cc1	nt	-5	-4	4	20
COc1nc(-c2ccccc2)ccc1-c1noc(-c2cccs2)n1	31	nt	46*	nt	-155
O=C(CSC1CCc2ccccc21)NNC(=O)Nc1ccc(Cl)cc1 (configuration not stated)	nt	nt	nt	38*	15
CO[C@H]1CN(C)C(=O)c2cc(NS(=O)(=O)c3cn(C)cn3)ccc2OC[C@H](C)N(C)C[C@@H]1C	nt	13[16.7 µM]	-4	nt	7[16.7 µM]
CC(=O)N(/N=C1/C(=O)Nc2ccccc21)c1ccccc1	33	nt	45*	15	-24

Screening results from PubChem BioAssay.
